Screening data deposited in PubChem by Johns Hopkins Ion Channel Center.
CHT block = inhibits the human high affinity choline transporter; CHT-expressing cells, membrane potential dye, choline response; hits give low values; B-score at 10 µM; 310,000 tested, 0.86% active;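 active = B-score over 3 SD under the library average, and starting fluorescence ratio not unusually high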;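 also: choline stimulus applied at its EC90 after an EC20 pre-addition; B-score computed on integrated fluorescence ratio after choline addition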
TMEM16A inh = blocks the mouse calcium-activated chloride channel TMEM16A. 310,000 tested, 1.2% active. normalized B-score (activity score, 25-100; higher = stronger inhibition) at 10 µM. HEK293 TMEM16A/YFP iodide influx fluorescence, ionomycin. Q8BHY3. AID 588511;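 active = ratio plate-corrected score three or more library SD toward inhibition, starting fluorescence score within five deviations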;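 also: score derived from kinetic fluorescence span divided by baseline fluorescence per well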
CHT allo act = human CHT allosteric activation; Q9GZV3; CHT-expressing cells, membrane potential dye, choline EC20; hits give high values; LV-AA mutant CHT in HEK293 cells; B-score at 10 µM; 310,000 tested, 0.49% active; AID 488977;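 active = initial fluorescence not abnormally high and integrated response B-score, plate-corrected, over 3 SD above library mean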
TMEM16A act = mouse TMEM16A channel activation, primary screen. AID 623877. 340,000 tested, 0.3% active. HEK293 TMEM16A/YFP-H148Q/I152L, iodide quench fluorescence; hits give low values. B-score at 10 µM. Q8BHY3;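 active = fluorescence-ratio B-score plate-corrected deviation score at least 3 library SD below zero, with starting fluorescence score within 5 deviations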;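 also: channel opened by trigger with iodide after compound preincubation; score built on the fluorescence ratio of max minus min over baseline; more negative score means more quench and so TMEM16A activation or potentiation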
TMEM16A reconf = reconfirmed blocker of mouse TMEM16A calcium-activated chloride channel; 2,300 tested, 39% active; inhibition, % at 10 µM; HEK293 TMEM16A/YFP-H148Q, iodide quench fluorescence; ionomycin added to raise cell calcium; shares compounds with TMEM16A inh; AID 652189;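 active = mean duplicate percent inhibition, scaled so buffer wells are 0 and the reference blocker 100, over three buffer SD above buffer mean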
HEK293 Ca mobil = calcium mobilization counter-screen hit for TMEM16A inhibitor series; shares compounds with TMEM16A inh; TMEM16A/YFP HEK293, Fluo4 calcium mobilization; calcium response (% of ionomycin), % at 10 µM; 2,300 tested, 2% active; AID 652231;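 active = duplicate-averaged calcium signal over 20% of the ionomycin maximum, relative to buffer baseline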;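 also: each well's signal is peak minus trough fluorescence divided by its pre-addition baseline; 0% = buffer wells and 100% = ionomycin wells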
YFP-HEK293 quench = acts in parental YFP-HEK293 cells lacking TMEM16A, counter-screen; shares compounds with TMEM16A inh; iodide YFP quench, ionomycin; YFP ratio F(max-min)/F0 at 10 µM; 2,300 tested, under 10 active; AID 652233;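 active = yellow fluorescent protein signal ratio exceeding the buffer control mean by over 5 SD of those controls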;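 also: ratio is mean of duplicate wells from kinetic YFP trace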
ClC-1 rat inh = rat ClC-1 inhibition, TMEM16A specificity screen | shares compounds with TMEM16A inh | CHO ClC-1-YFP, iodide influx fluorescence quench; iodide control reads 0, buffer control 100 | ratio percent, % at 10 µM | 2,300 tested, under 10 active | AID 652236;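 active = duplicate-mean ratio percent above the mean of iodide-only control wells, which defines zero, plus 5 of their SD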;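 also: higher percent means stronger block of ClC-1 iodide influx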
Starred values were filed as active, the others as inactive; i = inactive; / = no result shown. Hits are enriched below; roughly 2.4% of the tested compounds scored in any of these assays.

SMILES	CHT block	TMEM16A inh	CHT allo act	TMEM16A act	TMEM16A reconf	HEK293 Ca mobil	YFP-HEK293 quench	ClC-1 rat inh
Cc1cc(C(=O)OC(C)C(=O)Nc2nc(-c3ccccc3)cs2)c(C)o1 (configuration not stated)	i	25*	i	i	i	i	-0.94	-12
CCCCN(C)CCn1c(=S)[nH]c2ccc(N3CCOCC3)cc2c1=O	i	25*	i	i	i	i	-0.9	-6
CC(=O)Nc1ccc(/C=N/N2C(=O)NC(C)(c3ccc(OC(F)F)cc3)C2=O)cc1 (configuration not stated)	i	100*	i	-13*	93%*	i	-0.96	-6
COc1ccc(C(C(=O)NC2CCCC2)N(CCO)C(=O)Cn2nnc(-c3ccc(C)o3)n2)cc1OC (configuration not stated)	i	i	i	i	/	/	/	/
CCOC(=O)C1CCN(S(=O)(=O)C(F)(F)c2nc3ccccc3s2)CC1	i	100*	i	i	30%*	i	-0.94	-11
Cc1nc2ccccc2n1Cc1ccc(Cl)cc1	i	25*	i	i	42%*	i	-1.1	-26
CC(=O)c1c(C)nn(CC(O)COc2ccc3c(c2)CCC3)c1C (configuration not stated)	i	25*	i	i	i	i	-1.1	-6
O=C(NC(=S)Nc1cccc2cccnc12)c1cccs1	i	i	i	i	/	/	/	/
Cc1ccc(NC(=O)C2CCCN2C(=O)Oc2ccccc2)cc1 (configuration not stated)	i	i	i	i	/	/	/	/
COCCNc1cc(C)nc2c(-c3ccccc3OC)c(C)nn12	i	i	i	i	/	/	/	/
Cc1cc(C(=O)CSc2nnc(-c3cccs3)o2)c(C)n1-c1ccccc1	i	100*	i	i	i	i	-1.3	-6
COc1cccc2[nH]c(C(=O)NCCCN3CCCC3=O)cc12	i	i	i	i	/	/	/	/
Cc1nc(-c2c(-c3ccc(O)cc3O)noc2C(F)(F)F)cs1	i	100*	i	i	i	i	-0.98	2
NC(=O)[C@@H]1[C@@H]2C(=O)N(c3ccc(F)cc3)C(=O)[C@@H]2[C@H]2C=Cc3ccccc3N21	i	i	i	i	20%*	i	-1	-5
COc1ccc(OC)c(S(=O)(=O)Nc2ccc(Oc3ccccc3)cc2)c1	i	25*	i	i	i	i	-1.1	-13
CC1CCCCN1CCCNC(=O)c1ccc2c(=O)n(CCc3ccccc3)c(=O)[nH]c2c1 (configuration not stated)	i	i	i	i	/	/	/	/
N#CC1=C2SCC(O)(c3ccccc3)N2C(=O)CC1c1ccccc1 (configuration not stated)	i	100*	i	i	16%*	i	-0.95	-16
Cc1c(Cl)c(C(=O)NC2C3CC4CC(C3)CC2C4)nn1C (configuration not stated)	i	100*	i	i	i	i	-0.96	-1
Cc1nc(CC(=O)N2CCN(c3cccc(C)c3C)CC2)cs1	i	i	i	i	/	/	/	/
COCC(=O)N/N=C(\C)CC(=O)Nc1ccccc1C(N)=O	i	i	i	i	/	/	/	/
O=C(O)c1ccc(C=NN2CCCCCC2)cc1	/	/	/	i	/	/	/	/
CCOCCc1nn2c(=O)cc(CSCC(=O)Nc3ccc(OC)cc3)nc2s1	i	i	i	i	/	/	/	/
Cc1ccc(C(=O)CSc2nnc(COc3cccc(C)c3)o2)cc1	i	100*	i	i	i	i	-1.1	-12
Cc1nn(CC(O)COc2ccc3c(c2)CCC3)c(C)c1Br (configuration not stated)	i	i	i	i	/	/	/	/
Cc1ccc(O)c(-c2cc(C(F)(F)F)[nH]n2)c1	i	100*	i	i	56%*	i	-1.2	-28
SMILES	CHT block	TMEM16A inh	CHT allo act	TMEM16A act	TMEM16A reconf	HEK293 Ca mobil	YFP-HEK293 quench	ClC-1 rat inh
CCCCn1c(NC(=O)CC)c(C#N)c2nc3ccccc3nc21	i	i	i	i	/	/	/	/
Cc1cc(N2CCN(c3nc4ccccc4s3)CC2)n2ncnc2n1	i	i	i	i	/	/	/	/
COc1ccc(NC(=O)c2[nH]c(C)c(C(C)=O)c2C)cc1	i	i	i	i	/	/	/	/
CCOc1ccc(C(=O)C(C)OC(=O)C2CCN(c3ccc(C(F)(F)F)cn3)CC2)cc1 (configuration not stated)	i	25*	i	i	i	i	-1.1	-12
CCC1=NN(C(=O)c2ccccc2O)C(O)(c2ccccc2)C1 (configuration not stated)	i	25*	i	i	i	i	-0.91	-10
COc1ccc(CCN(C)C(=O)COC(=O)/C=C/c2ccc(C)o2)cc1OC	/	/	/	i	/	/	/	/
CC(C)=C(NC(=O)c1ccccc1)C(N)=O	i	i	i	i	/	/	/	/
O=C(NCc1ccccc1)c1ccc(Cl)cc1	i	i	i	/	/	/	/	/
Cc1ccc(C(=O)NC(=S)NNC(=O)c2ccccc2[N+](=O)[O-])cc1	i	i	i	i	/	/	/	/
CCOc1ccc(NC(=O)COc2ccc(C(=O)NCc3cccnc3)cc2OC)cc1	i	i	i	i	/	/	/	/
COc1ccc(Br)cc1C(=O)Nc1ccccc1N1CCCC1	i	100*	i	i	24%*	i	-0.99	-14
O=C(CCl)Nc1ccccc1C(=O)Nc1ccc2c(c1)OCO2	i	i	i	i	/	/	/	/
COc1ccc(-c2cccc(C3CC=CC4C3C(=O)N(Cc3ccccc3)C4c3ccc(C(F)(F)F)cc3)c2)cc1 (configuration not stated)	i	i	i	i	/	/	/	/
OCCN(CCCn1c(C(F)(F)F)nc2ccccc21)c1nc(CN2CCCCC2)cs1	i	i	i	i	/	/	/	/
COc1cc(OC)cc(-c2nc3ccccc3c(=O)n2OC(=O)c2ccccc2C)c1	i	i	i	i	/	/	/	/
Cc1onc(-c2c(Cl)cccc2Cl)c1C(=O)Nc1ccc2c(c1)OCCO2	i	100*	i	i	i	i	-1	-15
